# Screening data: PubChem, Corson Lab, School of Medicine, Indiana University
# FECH block = human FECH heme synthesis enzyme inhibition | P22830 | purified FECH, Ni-mesoporphyrin absorbance 550 nm | calls only at 10 µM (by protocol) | 20,000 tested, 3.3% active;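 active = enzyme reaction rate more than 3 SD below the solvent-only control wells on the same plate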;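 also: lower slope than DMSO wells means FECH inhibition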
# Target sequence (P22830 whole entry, looked up): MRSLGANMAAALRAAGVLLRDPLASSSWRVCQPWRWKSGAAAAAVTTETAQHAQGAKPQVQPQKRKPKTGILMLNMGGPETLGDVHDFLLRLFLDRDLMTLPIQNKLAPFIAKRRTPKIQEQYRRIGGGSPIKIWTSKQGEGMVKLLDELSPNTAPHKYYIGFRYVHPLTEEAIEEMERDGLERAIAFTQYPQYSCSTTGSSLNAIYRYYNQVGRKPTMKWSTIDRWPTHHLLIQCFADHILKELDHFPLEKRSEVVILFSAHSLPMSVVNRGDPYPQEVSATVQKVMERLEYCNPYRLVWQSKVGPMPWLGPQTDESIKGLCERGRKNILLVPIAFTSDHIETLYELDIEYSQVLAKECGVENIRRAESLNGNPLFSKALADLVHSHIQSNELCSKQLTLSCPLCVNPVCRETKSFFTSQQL
# Calls only; n = inactive; + = active, no number. The full list was thinned out, with hits kept by preference.
SMILES,FECH block
COc1ccccc1-c1nc(Cn2c(=O)c3cnc(-c4cccnc4)nc3n(C)c2=O)c(C)o1,n
Cc1cc(C)n2nc(CN(C(=O)c3cccs3)c3ccc(F)cc3)nc2n1,n
CCN(Cc1c(C)nn(CC)c1C)Cc1c(C)n(C)n(-c2ccccc2)c1=O,n
CN(Cc1nc(-c2cccnc2)no1)Cc1ccc(C2CCCO2)s1 (stereo not given),n
O=C1CN(CC2(O)CCCN(CCc3ccccc3)C2=O)CCN1c1ccccc1 (stereo not given),n
Cc1ccc(-n2ncc3c(-n4nc(C)cc4NC(=O)CCC4CCCC4)ncnc32)c(C)c1,n
Cc1ccc2c(c1)NC(=O)C2CC(=O)NCCN1CCCOC1=O (stereo not given),n
Cc1ccc(NC(=O)CNC(=O)C(c2cccc(F)c2)N(C)C)c(F)c1 (stereo not given),n
COc1ccc(Cl)cc1NCc1cc(=O)n2[nH]c(-c3ccc(C(C)(C)C)cc3)nc2n1,+
O=C(CN1CCN(Cc2ccc(Cl)cc2)S1(=O)=O)Nc1cccc(Cl)c1,n
CCCc1nc2nc[nH]n2c(=O)c1NC(=O)Nc1ccc(Br)c(C)c1,+
CN1CCC(Oc2ccccc2NC(=O)c2ccccc2C2CCNC2)CC1 (stereo not given),n
CCN(CCO)c1nc(Nc2ccc(Cl)cc2)c2cnn(-c3ccccc3)c2n1,n
COc1cc(NC(=O)NCCc2nc3cccnc3n2C2CCCCC2)cc(OC)c1,n
CC(=O)Nc1ccc(S(=O)(=O)N2CCN(c3nc(C)cc(N4CCOCC4)n3)CC2)cc1,n
CN1C(=O)c2ccccc2Sc2cc(-c3noc(CNS(=O)(=O)c4ccccc4)n3)ccc21,n
CCC1=C(c2ccc(OC)cc2)S(=O)(=O)N(CC(=O)Nc2c(C)cccc2CC)C1=O,n
CCOc1ccc(NCc2cc(=O)n3[nH]c(-c4ccc(C(C)(C)C)cc4)nc3n2)cc1,+
C=CC[C@@H]1CC=C[C@@H](C)N1Cc1ccc(S(C)(=O)=O)cc1,n
CN(Cc1ccncc1)Cc1nc(-c2cccnc2)no1,n
CC(=O)Nc1ccc(S(=O)(=O)N2CCN(c3nc(C)cc(N4CCCCC4)n3)CC2)cc1,+
COc1cccc(C(=O)Nc2cc(C)nn2-c2ncnc3c2cnn3-c2cccc(C)c2C)c1,n
Cc1ccc(CN2c3ccccc3-c3nc(SCC(=O)Nc4ccc(C)c(Cl)c4)ncc3S2(=O)=O)cc1,n
CCOc1ccc(Br)cc1S(=O)(=O)N1CCN(c2nc(C)cc(Nc3ccccc3)n2)CC1,n
CCc1ccc(S(=O)(=O)NCCn2c(C(F)(F)F)nc3cccnc32)cc1,n
SMILES,FECH block
CCc1cccc(N2C(=O)N(Cc3cc(F)cc(F)c3)c3ccccc3S2(=O)=O)c1,+
Cc1ccc(C(C)NC(=O)CN2CCC(OCc3cccnc3)CC2)cc1 (stereo not given),n
O=S(=O)(NCCn1c(-c2ccccc2)nc2cccnc21)c1cccc(Cl)c1,n
CCCN(c1nc2nc(C)cc(C)n2n1)S(=O)(=O)c1ccc(C)cc1,+
CCC(NC(=O)CCC(=O)NC1CCCCCCC1)c1ccnn1C (stereo not given),+
Cc1cc(C)n2nc(CN(c3ccc(F)cc3)S(=O)(=O)c3ccccc3)nc2n1,n
O=C(CCN1CCCCO1)NCC(c1ccccc1)C1CCCC1 (stereo not given),+
CCOc1ccc(NC(=O)CN2CCCN(Cc3cccc(C)c3)S2(=O)=O)cc1,+
CCOC(=O)c1ccc(NC(=O)CN2CCN(Cc3ccc(F)cc3Cl)S2(=O)=O)cc1,n
CCOC(=O)CNS(=O)(=O)c1ccc(N2C(=O)CCS2(=O)=O)cc1,n
CCc1c(C)nc2ncnn2c1Sc1ccc(NS(=O)(=O)c2ccc(Cl)cc2)cc1,n
O=C(c1nc2sccn2c1CN1CC(O)C1)N1CCCCC1,n
CC(CN1CCOCC1)NC1CCN(C(=O)NC2CCCCC2)CC1 (stereo not given),n
CC(C)Cc1ccc(S(=O)(=O)N2CCN(c3cc(-c4ccc(F)cc4)ncn3)CC2)cc1,n
O=S(=O)(NCCn1c(-c2ccccc2)nc2cccnc21)c1ccc(Cl)cc1,n
O=C(Nc1nc2n(n1)C(c1ccc(Cl)cc1)C=C(c1ccc(Cl)cc1)N2)c1ccco1 (stereo not given),n
O=C(CSc1cc(N2CCCCC2)ncn1)NC1CCCC1,+
COc1ccc(CC(=O)N(C)CC2CCCCO2)cc1 (stereo not given),n
CCn1c(=O)n(-c2ccc(C)c(C)c2)c2nc(-c3ccc(F)cc3)nc(C(N)=O)c21,n
CCOc1ccccc1CNC(=O)c1nc(N2CCCC2)c2oc3ccccc3c2n1,n
CC(C)SCC(=O)N(C)CC1CCCCO1 (stereo not given),n
COC(=O)c1ccccc1NC(=O)C(C)N1Cc2ccccc2C1=O (stereo not given),n
COCCCNC(=O)CN1C(=O)CC(c2ccc(Br)s2)=Nc2ccccc21,n
Cn1cnnc1CCc1nn2c(C3CCCC3)nnc2s1,n
CCc1ccc2c(c1)-c1ccccc1S(=O)(=O)N2CC(=O)Nc1ccc(F)cc1,+
SMILES,FECH block
Cc1ccc(C)c(CNC(=O)c2cc(Cn3c(C)nc4ccccc43)[nH]n2)c1,n
Cc1nc2nc[nH]n2c(=O)c1NC(=O)Nc1cccc(C(F)(F)F)c1,n
Cn1ccc2c(-c3cccc(O)c3)ccnc21,n
COc1ccc(-c2cc(C(=O)Nc3ccc(F)c(Cl)c3)[nH]n2)cc1S(N)(=O)=O,n
CO[C@H]1COC[C@@H]1NCC(=O)Nc1cccc(F)c1C,n
COc1ccc(NC(=O)CN2CCN(Cc3ccccc3C)S2(=O)=O)cc1Cl,n
CCc1ccc(S(=O)(=O)N2CCC(n3c(C)nc4cccnc43)CC2)cc1,n
COc1ccc(Nc2nc(N3CCC(C)CC3)nc3c2cnn3-c2ccccc2)cc1,+
CCc1c(C)nc2ncnn2c1Sc1ccc(NC(=O)c2ccccc2)cc1,n
Cc1ccc(N2C(=O)N(Cc3cc(F)cc(F)c3)c3ccccc3S2(=O)=O)cc1,+
Cc1ccc(CN2CCC(CNC(=O)c3ccc(CN4C(=O)CCn5nccc54)cc3)CC2)cc1,n
Cc1cc(N(C)C)nc(N2CCN(S(=O)(=O)c3ccc(F)cc3)CC2)n1,+
Cc1nnc(SCC(=O)N2CCCN(C)C3(CCN(C)CC3)C2)s1,n
Clc1ccc(Nc2nc(N3CCN(c4ccccc4)CC3)nc3c2cnn3-c2ccccc2)cc1,n
COC(=O)CC1=CC(=O)N(CC(=O)Nc2cccc(C(F)(F)F)c2)c2ccccc2N1,n
Cc1ccc(N(Cc2nc3nc(C)cc(C)n3n2)C(=O)C2CCCCC2)cc1,n
CCN(CCN(C)C)c1ncc(NS(=O)(=O)c2cc(C)cc(C)c2)cc1C(=O)O,n
CCCn1cnc2nc(CSc3ccccc3NC(=O)c3ccco3)cc(=O)n21,+
CCS(=O)(=O)NCc1nc2cccnc2n1C1CCCCC1,n
CCN1C(SCC(=O)Nc2cc(Cl)ccc2C)=NS(=O)(=O)c2ccccc21,n
Cc1cc(C)n2nc(CC(=O)NC(C)c3ccccc3-n3cccn3)nc2n1 (stereo not given),n
COc1ccc(OC)c(NC(=O)CN2CCCN(Cc3ccccc3)S2(=O)=O)c1,n
C/C=C(\C)CN1CCC(OCc2cccnc2)CC1,n
O=C(NCc1ccccc1)c1nc[nH]c1C(=O)N1CCC(Cc2ccccc2)CC1,n
Cc1ccc(Cl)cc1NCc1cc(=O)n2[nH]c(NCc3ccc(F)cc3)nc2n1,n
SMILES,FECH block
COc1cc(NC(=O)N2CCN(c3cc(-c4ccccc4C)ncn3)CC2)cc(OC)c1,n
Cc1ccccc1-c1nc2nc(CN3CCOCC3)cc(=O)n2[nH]1,n
Cc1ccc(S(=O)(=O)N2CCC(CC(=O)NCCCN3CCOCC3)CC2)cc1,n
Cc1ccc(-c2nc3cccnc3n2CCNS(=O)(=O)c2ccc(CC(C)C)cc2)cc1,n
CN1CCCC(CCNC(=O)CCN2CCCCO2)C1 (stereo not given),n
CCCn1nnc2cc(C(=O)NCCC(=O)Nc3ccc(S(N)(=O)=O)cc3)ccc21,n
